Screening results as filed in PubChem.
Only a selection was taken, and hits are over-represented in it overall.
HIV RNase H inh-1: blocks HIV-1 RNase H cleavage of RNA/DNA duplex | P04585 | RT-RNase H RNA/DNA duplex cleavage, fluorescence | inhibition, % at 10 µM | 65,000 tested, 1.9% active; in the data active means inhibition above about 50%
RmlC RmlD mix: mixture blocks RmlC and RmlD coupled enzyme activity; 110,000 tested, 0.39% active; RmlC/RmlD coupled enzyme inhibition, 384-well mixture HTS; AID 1532; inhibition, % at 5.5 µM; in the data active means inhibition above about 30%, passing the limit was not always enough; inconclusive means no clear call, values can overlap the other calls
HIV RNase H inh-2: confirmation of HIV-1 reverse transcriptase RNase H inhibitors | shares compounds with HIV RNase H inh-1 | Recombinant RT RNase H, fluorescent RNA/DNA duplex cleavage | inhibition, % at 10 µM | 1,000 tested, 39% active | AID 651; in the data active means inhibition above about 48%; inconclusive means no clear call, values can overlap the other calls
* marks the source's active call; other numbers are inactive results; ? = inconclusive; / = not tested or not shown.

SMILES	HIV RNase H inh-1	RmlC RmlD mix	others
CCCCn1c(CN2C(=O)c3ccccc3C2=O)nc2ccccc2c1=O	90*	14	HIV RNase H inh-2=54*
CC1(C)CC(=O)C(C(c2ccco2)C2C(=O)CC(C)(C)CC2=O)C(=O)C1	69*	-16	HIV RNase H inh-2=32
Cc1sc2nc(SCC(=O)NCc3ccco3)n(Cc3ccccc3)c(=O)c2c1C	/	-5
COC(=O)c1cc(=O)nc2sc3ccccc3n12	-6	-10
CC(C)CCn1c(SCCc2ccccc2)nc2c1c(=O)[nH]c(=O)n2C	74*	34	HIV RNase H inh-2=5
Clc1cccc(-c2nn3c(-c4ccncc4)nnc3s2)c1	-9	/
CC(C)(O)C#Cc1ccc(C(=O)NCc2cccs2)s1	65*	8	HIV RNase H inh-2=38
COc1ccc(CN(CCCN2CCOCC2)C(=O)Nc2ccccc2)cc1OC	0	3
CCOC(=O)CS(=O)(=O)c1nc(-c2ccccc2)cc(C(F)(F)F)n1	20	8
O=c1oc2cc(O)ccc2c2ccccc12	/	-12
COc1ccc(-n2nnnc2SCC(=O)N2CCOCC2)cc1	-2	-6
O=C(c1ccco1)c1nnn(Cc2ccccc2)c1-c1ccccc1	-23	5
CC1(C)C(=O)C2(CCCC2)C(=O)OC1c1ccco1 (centres undefined)	-4	14
CN(C)Cc1c(O)ccc2oc(Cc3ccccc3)cc12	6	4
CCC1CCCCN1c1nc2c(c(=O)n(C)c(=O)n2C)n1CCSc1nc2ccccc2o1 (centres undefined)	-9	/
COc1ccc(-c2nnc3sc(COc4ccccc4)nn23)cc1	-2	1
CCCCCCC(=O)N(O)C1CC(=O)N(Cc2ccccc2)C1=O (centres undefined)	66*	-2	HIV RNase H inh-2=32
CCn1c(=NC(=O)c2ccc(N3C(=O)CCC3=O)cc2)sc2c(OC)ccc(OC)c21	56*	-16	HIV RNase H inh-2=?
COc1ccccc1N(CC(=O)NCc1ccccc1)C(=O)CCC(=O)Nc1cc(C)ccn1	/	-9
Clc1ccc(-c2cn3cccnc3n2)cc1Cl	/	9
NC(=O)[C@H]1CC2(CC(c3cccc(NC(=O)COc4ccc(Cl)cc4)c3)=NO2)CN1C(=O)Cc1ccc([N+](=O)[O-])cc1 (some centres undefined)	/	11
O=C(Nc1ccccc1C(=O)NC(Cc1ccccc1)C(=O)NC1CCCCCC1)c1ccccc1 (centres undefined)	/	6
NC(=O)NC(c1ccccc1)c1cccc2ccccc12 (centres undefined)	/	5
c1ccc(-c2ccc(-c3ccccn3)nn2)nc1	83*	/	HIV RNase H inh-2=77*
CN(C(=O)c1ccccn1)c1nnc(-c2ccncc2)s1	0	/
SMILES	HIV RNase H inh-1	RmlC RmlD mix	others
Cc1ccc(-c2nn3c(C)nnc3s2)cc1NC(=O)c1ccc(-c2ccc(Cl)cc2Cl)o1	60*	-19
CCOC(=O)C1=C(C)N(CCCC(=O)O)C(=O)NC1c1ccccc1OC(=O)c1cccs1 (centres undefined)	/	8
O=C(CSc1ccc2nnc(-c3cccc(F)c3)n2n1)NCC1CCCO1 (centres undefined)	73*	6	HIV RNase H inh-2=33
O=C1CCCC(O)=C1C(C#Cc1ccccc1)C1=C(O)CCCC1=O	83*	-13	HIV RNase H inh-2=78*
OCc1nc2ccccc2n1CC(O)Cn1ccc2ccccc21 (centres undefined)	-9	10
COc1cccc(-c2cc(C(F)(F)F)n3nc(N)nc3n2)c1	-8	14
Nc1ccc(N2CCCCC2)cc1N1CCCCC1	-3	/
CC1CC(C)(C)NC(=O)O1 (centres undefined)	-6	5
Cc1nn(Cc2ccccc2)c2c1C(c1cccc(Cl)c1)C(C#N)=C(N)O2 (centres undefined)	/	2
COc1ccc2c(c1)[nH]c1c(=O)n(CCCN3CCOCC3)cnc12	/	-12
COc1ccc(COc2cc(-c3cccc(OC)c3)nc3ccc(NC(=O)C(C)C)cc23)cc1	/	-11
O=c1ccc2cc3c([nH]c4ccc(Br)cc43)oc-2c1O	88*	10	HIV RNase H inh-2=58*
CC1Cc2ccccc2N1Cc1nc2cc(Cl)ccc2c(=O)[nH]1 (centres undefined)	/	-15
CN1CCN(c2nc3nonc3nc2N2CCN(C)CC2)CC1	0	7
S=c1nc(C2CC2)[nH]c2ccccc12	84*	-9	HIV RNase H inh-2=69*
CCN(CC)c1ccc(C(=O)Nc2cccc(F)c2)cc1	6	-4
COc1cc(/C=C/C(=O)O)ccc1O	/	-12
S=C(c1ccc(-c2ccc(Cl)c(Cl)c2)o1)N1CCOCC1	66*	8	HIV RNase H inh-2=0
C=CCn1c(N(C)C)nc2c1c(=O)[nH]c(=O)n2C	-11	8
Cc1cccc(NC(=O)c2sc3nc(-c4ccccc4)cn3c2C)n1	9	-21
Oc1ccc(C=Nc2ccc3ncccc3c2)c(O)c1	53*	12	HIV RNase H inh-2=43
Oc1ccc(C=Nc2cccc3ncccc23)c(O)c1	1	-13
CSc1nc(NCCOCCO)c2sc3nc(-c4ccco4)c4c(c3c2n1)CCC4	70*	19	HIV RNase H inh-2=42
O=C(Nc1cnn(Cc2ccc(F)cc2)c1)c1cc2nc(-c3ccco3)cc(C(F)(F)F)n2n1	59*	?	HIV RNase H inh-2=26
CCOC(=O)CSc1nc2cc(OCC)ccc2cc1C#N	-7	-5
SMILES	HIV RNase H inh-1	RmlC RmlD mix	others
Cn1c(=O)c2c(SCC(=O)NCC3CCCO3)nc(-c3cccs3)nc2n(C)c1=O (centres undefined)	-7	/
CN(C(=O)c1cccc(C#N)c1)c1nnc(C2CCOC2)s1 (centres undefined)	-8	-7
COCCN(C(=O)c1cccc(OC)c1)c1nnc(-c2ccncc2)s1	-4	-36
CCN(CC)c1ccc2cc(C(=O)Nc3ccc(-n4cnnn4)c(OC)c3)c(=O)oc2c1	6	/
O=S(Cc1cc(Oc2ccccc2)nc(-c2ccccc2)n1)c1ccccc1 (centres undefined)	/	-2
CCC1CCc2c(sc(NC(=O)c3ccco3)c2C(N)=O)C1 (centres undefined)	/	-3
CCc1ccc(N(C(=O)c2snc(C(N)=O)c2N)C(C(=O)NCCC(C)C)c2c[nH]c3ccccc23)cc1 (centres undefined)	/	-30
CC(=O)n1nc(-c2ccccc2)nc1NCc1ccc(F)cc1	-9	-3
CC(C)CNC(=O)c1c(N)n(/N=C/c2ccccn2)c2nc3ccccc3nc12	61*	-5	HIV RNase H inh-2=63*
Cc1cc(C)cc(SCc2noc(C(=O)NCCCN3CCOCC3)c2C(=O)NCCCN2CCOCC2)c1	/	-2
C=CCON1C(=O)c2ccccc2C1=O	/	-10
Nc1nnc(CSCc2ccc(F)cc2)s1	74*	11	HIV RNase H inh-2=62*
Cc1ccc(-n2c(-c3c(-c4ccccc4)noc3C)n[nH]c2=S)cc1	/	4
COC(=O)CN(c1ccccn1)S(=O)(=O)c1ccccc1	73*	59	HIV RNase H inh-2=37
C=CCNC(=O)c1c(N)n(-c2ccc3c(c2)OCO3)c2nc3ccccc3nc12	57*	-41	HIV RNase H inh-2=54*
Cc1ccc(NC(=O)NCc2ccc3c(c2)OCO3)cc1	/	6
COc1ccc2c(c1)O[C@@H](c1ccc3c(c1)OCO3)[C@H](OC(=O)Nc1cc(OC)c(OC)c(OC)c1)C2=O	/	5
CC(=O)c1c(C)oc2ccc(NS(=O)(=O)c3ccc(O)c(C(=O)O)c3)cc12	19	-17
S=C(c1ccc(-c2ccc(Cl)cc2Cl)o1)N1CCCCC1	/	11
